PubChem BioAssay (Tox21)
Inconclusive results are not listed. Calls of active or inactive are those of the source. Unless noted, calls come from the whole dose curve; as a rule, active = well fitted curve in the direction sought with a large enough effect in the repeat runs; inconclusive = weak or mixed curves; inactive = no such curve, though single readings can be large; an effect the other way counts as inactive or inconclusive.

Assays:
[1] = qHTS assay to identify small molecule antagonists of the progesterone receptor (PR) signaling pathway - cell viability counter screen (AID 1346798); note: nearly all actives have a fitted effect of over 50% in size; note: potency is the fitted concentration of half-maximal effect;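 for activity change, negative = cytotoxicity: HEK293T PR-UAS-bla cells stimulated with the agonist R5020; series mostly up to about 92 µM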
Procedure, shortened: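 HEK293T PR-UAS-bla, 2% charcoal-stripped FBS; 4 hr pre-plate; cpd + R5020, 16 h 37C; LiveBLAzer read first; then CellTiter-Glo 30 min RT, luminescence.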

[2] = biological target: Thyrotropin-releasing hormone receptor (Homo sapiens) (UniProt P34981); experiment: qHTS assay to identify small molecule antagonists of the thyrotropin-releasing hormone receptor (TRHR) signaling pathway (AID 1346877; active = well fitted inhibition curve with a large enough effect in the repeat runs, not every such curve was filed as active; note: potency is the fitted concentration of half-maximal effect; for activity, negative = inhibition: series mostly up to about 51 µM)
Chain of Thyrotropin-releasing hormone receptor (Homo sapiens) (P34981 whole entry, looked up): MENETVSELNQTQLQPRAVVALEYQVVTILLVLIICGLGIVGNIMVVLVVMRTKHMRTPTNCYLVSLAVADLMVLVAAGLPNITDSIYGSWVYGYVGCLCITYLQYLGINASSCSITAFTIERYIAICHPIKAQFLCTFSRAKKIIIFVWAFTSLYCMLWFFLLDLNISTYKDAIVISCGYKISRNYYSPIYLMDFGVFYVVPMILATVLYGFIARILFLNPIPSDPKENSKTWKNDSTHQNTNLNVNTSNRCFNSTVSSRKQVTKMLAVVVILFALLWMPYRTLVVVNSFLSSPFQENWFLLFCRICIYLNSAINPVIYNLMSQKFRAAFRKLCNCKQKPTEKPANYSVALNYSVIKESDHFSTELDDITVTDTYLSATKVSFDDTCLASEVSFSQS
Procedure, shortened: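 Following an 18 h incubation at 37 °C and a 2 h calcium dye load, TRHR-HEK293 cells were exposed to compound (5 min, room temperature) and challenged with TRH, 1 nM final.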

[3] = biological target: Thyrotropin-releasing hormone receptor (Homo sapiens) (UniProt P34981); experiment: qHTS assay to identify small molecule agonists of the thyrotropin-releasing hormone receptor (TRHR) signaling pathway (AID 1346891; calls by dose curve; note: potency is the fitted concentration of half-maximal effect; for activation: series mostly up to about 58 µM)
Procedure, shortened: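 Intracellular calcium rise, read as fluorescence every second for 3 min, served as the agonist signal in dye-loaded HEK293 cells expressing TRHR; each compound ran at 15 concentrations in triplicate.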

[4] = qHTS assay to identify small molecule agonists of the TGF-beta/Smad signaling pathway - cell viability counter screen (AID 1346829); note: nearly all actives have a fitted effect of over 45% in size; note: potency is the fitted concentration of half-maximal effect; for activity change, negative = cytotoxicity: top concentration of the series differs between compounds
Procedure, shortened: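 Same-well cytotoxicity: CellTiter-Glo added after the 2 hr room-temperature beta-lactamase substrate step, luminescence measured 30 min later; cells had 5 hr of compound at 37 C.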

[5] = qHTS assay to identify small molecule agonists of the TGF-beta/Smad signaling pathway (AID 1346859; active = well fitted activation curve with a large enough effect in the signal ratio in the repeat runs, not every such curve was filed as active; the % refers to the signal ratio; note: series mostly up to about 77 µM)
Procedure, shortened: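 SBE-bla HEK 293T, 4,000 cells/well, plated o/n; cpd in DMSO, 5 hr, 37 C/5% CO2; B/G FRET substrate 2 hr RT; ex 405, em 460/530 nm.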

[6] = Human pregnane X receptor (PXR) small molecule agonists, qHTS cell viability counter screen (AID 1346977); note: nearly all actives have a fitted effect of over 50% in size; note: potency is the fitted concentration of half-maximal effect
Procedure, shortened: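 PXR-Luc HepG2, 2,000 cells/well, 5% charcoal-stripped FBS; 5hr settle; cpd 24hr, 37C/5% CO2; CellTiter-Fluor at 23hr, read 1hr later (fluorescence).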

[7] = Caspase-3/7 induction in HepG2 cells by small molecules, qHTS assay (AID 1346978); note: nearly all actives have a fitted effect of over 15% in size; note: potency is the fitted concentration of half-maximal effect
Procedure, shortened: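 Wild-type HepG2 cells, 2,000/well, settled 5 hr at 37 C and 5% CO2, then compound-treated for 17 hr; caspase-3/7 activity read by luminescent Caspase-Glo 3/7 after 30 min at room temperature.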

[8] = Caspase-3/7 induction in CHO-K1 cells by small molecules, qHTS cell viability counter screen (AID 1346979); note: nearly all actives have a fitted effect of over 35% in size; note: potency is the fitted concentration of half-maximal effect
Procedure, shortened: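 Cells (CHO-K1, wild type) are plated at 1,500 per well and incubated 5hr. Test compounds in DMSO are then pinned in, followed by 16hr at 37C and 5% CO2. Viability is read by CellTiter-Fluor fluorescence after 1hr.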

[9] = qHTS assay to identify small molecule agonists of the progesterone receptor (PR) signaling pathway - cell viability counter screen (AID 1346799; calls by dose curve; note: nearly all actives have a fitted effect of over 45% in size; note: potency is the fitted concentration of half-maximal effect)
Procedure, shortened: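 Luminescence from CellTiter-Glo, added after the beta-lactamase FRET read in the same wells, gave cytotoxicity in PR-UAS-bla HEK293T cells treated with compounds for 16 hr at 37C.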

[10] = qHTS assay to identify small molecule antagonists of the TGF-beta/Smad signaling pathway - cell viability counter screen (AID 1346824); note: nearly all actives have a fitted effect of over 50% in size; note: potency is the fitted concentration of half-maximal effect
Procedure, shortened: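 SBE-bla HEK 293T cells, incubated overnight, then compound plus 0.25 ng/mL TGF-beta1 (stock added) for 5 hr at 37 C. Viability was read in the same wells by CellTiter-Glo luminescence after 30 min at room temperature.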
% is set by controls: 0 for no effect and ±100 for the full control effect.

O=C1Cc2ccccc2C1
inactive: Potency [1] | Potency [2] | Potency [3]

CCc1c(C)cc(N)c(CC)c1N
inactive: Potency [1] | Potency [4] | outcome [5] | Potency [2] | Potency [3] | Potency [6] | Potency [7] | Potency [8]

N#Cc1ccc(C/C(=N/NC(=O)Nc2ccc(OC(F)(F)F)cc2)c2cccc(C(F)(F)F)c2)cc1
inactive: Potency [9] | Potency [10] | Potency [4] | outcome [5] | Potency [2] | Potency [3] | Potency [6] | Potency [7]

CC(Cc1ccc(O)c(O)c1)C(C)Cc1ccc(O)c(O)c1 (configuration not stated)
inactive: Potency [1] | Potency [10] | Potency [4] | outcome [5] | Potency [6] | Potency [7]

Oc1ccc(C2(c3ccc(O)c(C4CCCCC4)c3)CCCCC2)cc1C1CCCCC1
active: Potency [1] 43.3 µM | Potency [10] 43.6 µM | Potency [4] 49 µM | Potency [6] 19.3 µM | Potency [7] 24.3 µM
inactive: Potency [2] | Potency [3]

C=C1CC[C@H]2O[C@]2(C)CC[C@@H]2[C@@H]1CC2(C)C
inactive: Potency [1] | Potency [10] | Potency [4] | outcome [5] | Potency [6] | Potency [7] | Potency [8]

CCOC(=O)[C@H](C)O
inactive: Potency [1] | Potency [10] | Potency [4] | outcome [5] | Potency [6] | Potency [8]

O=C1OC2(c3ccccc31)c1ccc(O)c(Br)c1Oc1c2ccc(O)c1Br
inactive: Potency [1] | Potency [10] | Potency [4] | Potency [6] | Potency [7]
active: Potency [2] 1.2 µM | Potency [3] 3.89 µM

O=C(O)C[C@H](O)C[C@H](O)/C=C/c1c(C2CC2)nc2ccccc2c1-c1ccc(F)cc1
active: Potency [9] 0.651 µM | Potency [7] 10.3 µM
inactive: viability change, negative = cytotoxic [10] 0.256% [at 15.8 µM] | activity change, negative = cytotoxicity [4] 3.76% [at 15.8 µM] | activation [5] -0.423% [at 15.8 µM] | activity, negative = inhibition [2] 1.91% [at 10.5 µM] | activation [3] -0.474% [at 11.8 µM] | activity change, negative = cytotoxicity [6] -7.27% [at 19 µM]

CN1CCN(C)CC1
inactive: Potency [1] | Potency [10] | Potency [4] | outcome [5] | Potency [6] | Potency [7] | Potency [8]

Nc1ccc(Cl)c([N+](=O)[O-])c1
inactive: Potency [9] | Potency [10] | Potency [4] | outcome [5] | Potency [2] | Potency [3] | Potency [6] | Potency [7]

c1ccc(C[P+](c2ccccc2)(c2ccccc2)c2ccccc2)cc1
inactive: Potency [1] | Potency [4] | Potency [2] | Potency [3] | Potency [7]
active: Potency [6] 24.3 µM

Cc1c(Cl)c(=O)oc2cc(O)ccc12
inactive: Potency [1] | Potency [10] | Potency [4] | Potency [2] | Potency [3] | Potency [7]

COc1ccc(OC)c(N=Nc2c(O)ccc3ccccc23)c1
active: Potency [4] 43.6 µM | Potency [6] 10.9 µM
inactive: Potency [1] | outcome [5] | Potency [2] | Potency [3] | Potency [7]

NCc1cccc(C2CCN(C(=O)c3ccc(C#Cc4ccccc4F)o3)CC2)c1
inactive: outcome [5] | Potency [2] | Potency [3]
active: Potency [1] 48.6 µM

CC(C)c1ccc2sc3ccccc3c(=O)c2c1
inactive: Potency [1] | Potency [10] | Potency [4] | Potency [6] | Potency [7] | Potency [8]

CN[C@H]1CC[C@@H](c2ccc(Cl)c(Cl)c2)c2ccc(S(N)(=O)=O)cc21
active: Potency [1] 48.6 µM | Potency [6] 61.1 µM | Potency [8] 61.1 µM
inactive: Potency [10] | outcome [5] | Potency [2] | Potency [3]

Cc1cc(F)ccc1-c1cc(N2CC[C@@H](O)[C@H]2CO)ncc1N(C)C(=O)C(C)(C)c1cc(C(F)(F)F)cc(C(F)(F)F)c1
active: Potency [6] 38 µM | Potency [7] 38 µM | Potency [8] 24 µM
inactive: Potency [1] | Potency [10] | Potency [4] | Potency [2] | Potency [3]

O[Si](c1ccccc1)(c1ccccc1)c1ccccc1
inactive: Potency [1] | Potency [10] | Potency [4] | outcome [5] | Potency [6] | Potency [7]
active: Potency [8] 30.6 µM

NC(=O)c1ccccc1Cl
inactive: Potency [1] | Potency [10] | Potency [4] | outcome [5] | Potency [6] | Potency [7] | Potency [8]

CN1CCN(CCCN2c3ccccc3Sc3ccc(Cl)cc32)CC1
inactive: Potency [10] | Potency [4] | outcome [5] | Potency [7]
active: Potency [1] 21.1 µM

CCN(CC)c1ccc(N=Nc2ccccc2)cc1
active: Potency [6] 27.3 µM | Potency [8] 48.6 µM
inactive: Potency [1] | Potency [4] | outcome [5] | Potency [7]

Cc1cccc2c1ccc1ccccc12
inactive: Potency [1] | Potency [10] | Potency [4] | outcome [5] | Potency [2] | Potency [6] | Potency [7] | Potency [8]

[Cl][Dy]([Cl])[Cl]
inactive: Potency [9] | Potency [10] | Potency [4] | outcome [5] | Potency [2] | Potency [3] | Potency [6] | Potency [7]

c1ccc(-c2nc3ccccc3[nH]2)cc1
inactive: Potency [1] | Potency [10] | outcome [5] | Potency [2] | Potency [3] | Potency [7]

O=C1c2ccccc2C(=O)c2c(Cl)cccc21
inactive: Potency [1] | Potency [10] | outcome [5] | Potency [2] | Potency [3] | Potency [6]

Clc1cccc(Cl)n1
inactive: Potency [1] | Potency [10] | Potency [4] | outcome [5] | Potency [6]

c1ccc(-c2ccc(C(c3ccccc3)n3ccnc3)cc2)cc1 (configuration not stated)
inactive: Potency [10] | Potency [4] | outcome [5] | Potency [7]
active: Potency [1] 9.44 µM | Potency [8] 18.8 µM

CN1CCN(CCCN2c3ccccc3Sc3ccc(C(F)(F)F)cc32)CC1
inactive: Potency [10] | Potency [4] | outcome [5] | Potency [7]
active: Potency [1] 26.6 µM | Potency [6] 23.7 µM | Potency [8] 33.5 µM

CC/C=C\C/C=C\C/C=C\CCCCCCCC(=O)OC
inactive: Potency [1] | Potency [10] | outcome [5] | Potency [2] | Potency [3]

Cc1ccc2nc(-c3ccc(N)cc3)sc2c1S(=O)(=O)O
inactive: Potency [1] | Potency [10] | Potency [4] | Potency [2] | Potency [3] | Potency [6] | Potency [8]

CCCCCCCCCC[N+](C)(CCCCCCCCCC)CCC[Si](OC)(OC)OC
active: Potency [9] 24.3 µM | Potency [8] 30.6 µM
inactive: outcome [5] | Potency [2] | Potency [3]
